Experiment [1] in a line: small molecules captured by biotinylated probe aFSTL3 – biochemical, small-molecule microarray, fluorescence 635/667, stem cell growth factor project, primary screen (AID 1064).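 Also: measures binding of the biotinylated anti-FSTL3 antibody to printed compounds.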 As to conditions: higher = more signal.
Experiment [2] can be described thus: binders from COS7 lysate, DM2A8 probe, primary screen, torsin A project, cell lysate, small-molecule microarray, fluorescence 635/667 (AID 1065). Particulars: higher = more signal, COS7 lysate expressing mutant human TOR1A.
Experiment [3] in a line: small molecules captured by biotinylated probe aFGF2 – biochemical, small-molecule microarray, fluorescence 635/667, stem cell growth factor project, primary screen (AID 1067).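 Also: measures binding of biotinylated aFGF2 protein to printed compounds on slides; z-score merges feature fluorescence and signal-to-noise across triplicate slides.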 As to conditions: higher = more signal.
Experiment [4] is described as follows: small molecules captured by biotinylated probe aFGF10 – biochemical, small-molecule microarray, fluorescence 635/667, stem cell growth factor project, primary screen (AID 1071).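 Also: score merges 667 nm spot intensity and signal to noise from triplicate slides.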 As to conditions: higher = more signal.
The target of experiment [5] is Neurogenic locus notch homolog protein 2 (Homo sapiens) (UniProt Q04721). Nature of the experiment: small molecules binding Notch2 protein – biochemical, small-molecule microarray, 635 nm fluorescence, stem cell growth factors, primary screen (AID 1073). Particulars: higher = more signal.
Experiment [6] addresses Pro-neuregulin-1, membrane-bound isoform (Homo sapiens) (UniProt Q02297). Kind of experiment: small molecules binding neuregulin-1 protein – biochemical, small-molecule microarray, fluorescence 635/667, psychiatric disease protein project, primary screen (AID 1075).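 Also: score combines 667 nm spot fluorescence with signal to noise.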 As to conditions: NRG1 binding, 635 nm fluorescence, higher = more signal.
The subject of experiment [7] is Neuregulin-1 EGF-like domain. Kind of experiment: small molecules binding NRG1 EGF domain – biochemical, small-molecule microarray, 635 nm fluorescence, primary screen (AID 1081).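 Also: binding of the protein to compounds printed on small-molecule microarray slides.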 As to conditions: higher = more signal.
Experiment [8] can be described thus: FRG1 expression reporter modulators in myotubes – cell-based, C2C12 myotubes, firefly/Renilla luciferase, luminescence, FRG1 inhibition for FSHD, primary screen (AID 1084). As to conditions: FRG1 promoter luciferase, higher = more signal, called active from +8 up or from −8 down.
Experiment [9] can be described thus: small molecules captured by biotinylated probe aFST – biochemical, small-molecule microarray, fluorescence 635/667, stem cell growth factor project, primary screen (AID 1086).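 Also: score merges 667 nm fluorescence with signal-to-noise of each printed compound spot.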 As to conditions: higher = more signal.
A short description of experiment [10]: binders of probe aHhip on microarray, primary screen, stem cell growth factor project, biochemical, small-molecule microarray, fluorescence 635/667 (AID 1087).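 Also: score merges spot fluorescence at 667nm with spot signal to noise ratio.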 Particulars: higher = more signal.
Experiment [11] relates to PRMT1 (protein arginine N-methyltransferase 1). Kind of experiment: small molecules binding arginine methyltransferase PRMT1 – biochemical, small-molecule microarray, 635 nm fluorescence, primary screen (AID 1088).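 Also: binding of Prmt1 protein to compounds spotted on small-molecule microarray slides.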 Particulars: higher = more signal.
Experiment [12] can be described thus: growth effects on S. cerevisiae YJM789 – YJM789 clinical isolate, OD600, 24 h, basal, primary screen (AID 1089).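 Also: growth of clinical yeast isolate S. cerevisiae YJM 789 seeded 1000 cells per well; test concentration not given here.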 As to conditions: higher = more signal, called active from +8 up or from −8 down.
Experiment [13] can be described thus: S. pombe growth modifiers, basal conditions – strain 972, OD600, 24 h, no modulator, primary screen (AID 1090).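 Also: basal condition with compound alone and no growth modifier present; test concentration not given here.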 As to conditions: S. pombe 972 growth, higher = more signal, called active from +8 up or from −8 down.
Experiment [14] can be described thus: budding yeast growth modifiers under rapamycin – strain BY4716, OD600, 96 h, primary screen (AID 1091). Also: test concentration not given here. Particulars: S. cerevisiae BY4716 + rapamycin, higher = more signal, called active from +8 up or from −8 down.
Experiment [15] deals with Torsin-1A-interacting protein 2 (Homo sapiens) (UniProt Q8NFQ8). Nature of the experiment: small molecules binding lysate-expressed LULL1 – cell lysate, human LULL1 lysate, 635/667 nm fluorescence, primary screen (AID 1092).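 Also: probe is lysate of COS7 cells overexpressing human LULL1; score merges per-feature 667 nm fluorescence with signal-to-noise.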 Particulars: small-molecule microarray, hLULL1 lysate binding, 635 nm fluorescence; higher = more signal.
A short description of experiment [16]: optical density change of DRC41 E. coli – strain DRC41, OD650, 24 h, E. coli filamentation project, primary screen (AID 1093).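 Also: MC1000 strain lacking acrAB efflux and sulA so SOS filamentation is blocked; test concentration not given here.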 Particulars: E. coli DRC41 growth, higher = more signal, called active from +8 up or from −8 down.
Experiment [17] is described as follows: probe aLefty2 binding to arrayed compounds – biochemical, biotinylated probe, 635/667 nm fluorescence, primary screen (AID 1094).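 Also: score merges spot fluorescence near 667 nm with spot signal-to-noise ratio.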 As to conditions: small-molecule microarray, higher = more signal.
Experiment [18] concerns Noggin (protein binding on small-molecule microarray). Kind of experiment: small molecules binding Noggin protein – biochemical, 635/667 nm fluorescence, primary screen (AID 1095).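 Also: score merges 667 nm feature fluorescence with signal to noise over triplicate slides.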 Particulars: 635 nm fluorescence, higher = more signal.
In experiment [19] the target is Neurogenic locus notch homolog protein 3 (Homo sapiens) (UniProt Q9UM47). Kind of experiment: small molecules binding NOTCH3 protein – biochemical, 635/667 nm fluorescence, primary screen (AID 1096). Particulars: small-molecule microarray, 635 nm fluorescence, higher = more signal.
Experiment [20] can be described thus: probe aEGFR binding to arrayed compounds – biochemical, biotinylated probe, 635/667 nm fluorescence, primary screen (AID 1097).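 Also: probe is a biotinylated anti-EGFR antibody binding compounds printed on slides; score combines fluorescence near 667 nm and signal to noise of each spot.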 Particulars: small-molecule microarray, higher = more signal.

Calls of active or inactive are those of the source.

Chain of Pro-neuregulin-1, membrane-bound isoform (Homo sapiens) (Q02297 whole entry, looked up, the tested form may be a part, canonical isoform): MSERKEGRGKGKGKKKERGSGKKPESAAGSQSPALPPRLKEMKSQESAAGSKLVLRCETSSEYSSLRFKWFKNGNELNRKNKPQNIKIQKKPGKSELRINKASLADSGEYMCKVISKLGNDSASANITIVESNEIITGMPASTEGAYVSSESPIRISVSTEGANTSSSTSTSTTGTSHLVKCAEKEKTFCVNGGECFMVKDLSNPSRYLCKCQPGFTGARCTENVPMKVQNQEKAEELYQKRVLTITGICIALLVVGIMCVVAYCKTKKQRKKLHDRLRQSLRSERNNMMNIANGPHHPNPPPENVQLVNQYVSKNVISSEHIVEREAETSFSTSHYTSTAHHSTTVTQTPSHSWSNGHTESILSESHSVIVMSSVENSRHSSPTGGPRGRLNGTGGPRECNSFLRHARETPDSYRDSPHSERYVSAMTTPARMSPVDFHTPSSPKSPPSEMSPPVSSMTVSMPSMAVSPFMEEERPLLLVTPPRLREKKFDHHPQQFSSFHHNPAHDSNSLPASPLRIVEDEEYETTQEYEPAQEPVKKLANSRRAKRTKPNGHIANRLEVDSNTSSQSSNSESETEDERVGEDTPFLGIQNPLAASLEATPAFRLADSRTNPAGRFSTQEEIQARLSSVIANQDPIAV
Chain of Neurogenic locus notch homolog protein 3 (Homo sapiens) (Q9UM47 whole entry, looked up): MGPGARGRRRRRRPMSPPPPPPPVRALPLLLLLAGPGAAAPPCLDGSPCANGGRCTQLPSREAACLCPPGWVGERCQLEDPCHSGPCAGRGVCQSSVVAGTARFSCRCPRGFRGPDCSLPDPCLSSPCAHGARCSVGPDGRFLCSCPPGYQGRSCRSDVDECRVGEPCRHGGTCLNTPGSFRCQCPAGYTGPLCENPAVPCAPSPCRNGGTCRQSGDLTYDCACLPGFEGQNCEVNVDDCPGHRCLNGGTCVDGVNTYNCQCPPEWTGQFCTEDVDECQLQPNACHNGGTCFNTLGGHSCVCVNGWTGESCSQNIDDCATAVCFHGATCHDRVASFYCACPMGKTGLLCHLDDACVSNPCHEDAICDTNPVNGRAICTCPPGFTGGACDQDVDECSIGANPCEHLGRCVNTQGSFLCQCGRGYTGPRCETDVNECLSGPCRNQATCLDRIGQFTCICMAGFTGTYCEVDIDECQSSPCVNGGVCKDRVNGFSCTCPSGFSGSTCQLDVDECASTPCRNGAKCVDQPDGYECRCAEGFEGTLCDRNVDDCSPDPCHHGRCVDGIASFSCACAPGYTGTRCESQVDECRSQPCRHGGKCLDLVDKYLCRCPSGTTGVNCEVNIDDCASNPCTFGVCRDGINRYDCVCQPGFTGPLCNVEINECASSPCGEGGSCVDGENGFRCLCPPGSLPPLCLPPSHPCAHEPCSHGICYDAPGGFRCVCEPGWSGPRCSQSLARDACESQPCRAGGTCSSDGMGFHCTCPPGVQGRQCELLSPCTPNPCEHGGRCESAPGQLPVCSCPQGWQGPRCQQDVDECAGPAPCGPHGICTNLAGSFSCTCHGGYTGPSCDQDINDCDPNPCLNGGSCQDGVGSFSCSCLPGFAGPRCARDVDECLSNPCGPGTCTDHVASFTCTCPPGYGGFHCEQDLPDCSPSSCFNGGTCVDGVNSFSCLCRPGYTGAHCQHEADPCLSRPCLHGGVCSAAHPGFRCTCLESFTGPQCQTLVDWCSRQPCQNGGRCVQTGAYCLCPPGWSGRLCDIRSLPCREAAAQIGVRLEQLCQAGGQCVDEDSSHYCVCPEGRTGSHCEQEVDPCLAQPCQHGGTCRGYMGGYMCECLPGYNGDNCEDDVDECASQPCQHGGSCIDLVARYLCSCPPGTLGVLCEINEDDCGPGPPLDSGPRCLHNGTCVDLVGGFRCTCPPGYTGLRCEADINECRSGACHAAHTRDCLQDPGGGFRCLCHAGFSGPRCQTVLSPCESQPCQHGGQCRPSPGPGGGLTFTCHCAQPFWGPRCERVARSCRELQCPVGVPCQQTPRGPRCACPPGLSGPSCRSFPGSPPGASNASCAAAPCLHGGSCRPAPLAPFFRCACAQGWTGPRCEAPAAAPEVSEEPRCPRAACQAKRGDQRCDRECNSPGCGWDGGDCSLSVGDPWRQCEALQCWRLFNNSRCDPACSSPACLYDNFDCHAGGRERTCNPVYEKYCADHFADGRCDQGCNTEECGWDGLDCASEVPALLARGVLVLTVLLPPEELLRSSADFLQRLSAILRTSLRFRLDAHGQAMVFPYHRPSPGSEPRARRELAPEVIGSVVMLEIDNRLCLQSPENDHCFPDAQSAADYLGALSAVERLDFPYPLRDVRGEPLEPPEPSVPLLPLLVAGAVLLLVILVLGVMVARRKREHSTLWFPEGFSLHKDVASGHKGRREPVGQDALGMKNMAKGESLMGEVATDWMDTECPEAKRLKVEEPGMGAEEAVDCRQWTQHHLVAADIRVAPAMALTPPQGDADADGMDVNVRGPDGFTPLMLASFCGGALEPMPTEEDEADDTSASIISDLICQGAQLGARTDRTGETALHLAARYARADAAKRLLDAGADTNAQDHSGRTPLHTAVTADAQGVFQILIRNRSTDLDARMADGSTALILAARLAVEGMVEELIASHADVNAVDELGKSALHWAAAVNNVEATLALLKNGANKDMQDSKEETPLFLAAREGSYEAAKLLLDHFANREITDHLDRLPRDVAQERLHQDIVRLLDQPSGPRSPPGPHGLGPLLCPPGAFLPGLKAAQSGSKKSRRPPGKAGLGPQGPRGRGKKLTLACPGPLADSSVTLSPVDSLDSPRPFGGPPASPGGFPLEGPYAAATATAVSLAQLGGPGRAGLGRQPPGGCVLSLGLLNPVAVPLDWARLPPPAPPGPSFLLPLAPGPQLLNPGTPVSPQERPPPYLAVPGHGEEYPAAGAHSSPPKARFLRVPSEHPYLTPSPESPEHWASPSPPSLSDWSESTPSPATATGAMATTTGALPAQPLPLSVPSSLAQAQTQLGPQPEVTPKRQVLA
Chain of Torsin-1A-interacting protein 2 (Homo sapiens) (Q8NFQ8 whole entry, looked up): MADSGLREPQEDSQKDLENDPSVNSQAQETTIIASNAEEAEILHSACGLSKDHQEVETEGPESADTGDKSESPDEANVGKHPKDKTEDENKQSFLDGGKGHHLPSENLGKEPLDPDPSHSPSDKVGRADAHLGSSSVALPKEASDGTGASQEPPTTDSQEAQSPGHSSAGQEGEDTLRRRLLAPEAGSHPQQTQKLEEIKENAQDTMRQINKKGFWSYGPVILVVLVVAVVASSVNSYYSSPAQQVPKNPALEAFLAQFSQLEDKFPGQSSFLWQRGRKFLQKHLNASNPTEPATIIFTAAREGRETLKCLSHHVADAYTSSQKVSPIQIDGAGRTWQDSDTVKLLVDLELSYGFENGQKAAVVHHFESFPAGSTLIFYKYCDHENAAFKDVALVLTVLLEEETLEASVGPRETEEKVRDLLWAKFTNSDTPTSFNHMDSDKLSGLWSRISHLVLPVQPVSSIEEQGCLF

`CCCCCN1CC=CC23O[C@@H]4/C=C\CCC(C)OC(=O)C4[C@H]2C(=O)N(CCCCCO)[C@@H]3C1=O` (stereo not given in full): the composite z-score was -0.0551 in [1]; 0.698 in [2]; -0.0871 in [3]; -0.524 in [4]; -0.862 in experiment [5]; 0.948 in experiment [6]. For the same compound, the composite z-score in experiment [7] is -0.69; in experiment [9], -0.467; in [10] it was 0.344; in experiment [11], -0.103; in [15] it was -1.94; in experiment [17], -0.0491. In addition, the composite z-score is -0.0687 in experiment [18], 0.0156 in experiment [19] and -0.149 in experiment [20]. In addition, the z-score in experiment [8] is 0.312 (inactive); in [12] it was -1.46 (inactive); in experiment [13] it was -0.773 (inactive); in [14] it was -1.39 (inactive); in experiment [16], 2.19 (inactive).
As to `C=CC(=C)C1=CCO[C@@H]1[C@H]1CCCN1S(=O)(=O)c1ccccc1[N+](=O)[O-]`, the composite z-score in experiment [1] is -0.552; in experiment [2] it was 0.162; in experiment [3], -0.0716; in experiment [4], 0.138; in [5] it was 1.07; in experiment [6], 0.832. The composite z-score in [7] is 1.01; in experiment [9] it was 0.358; in [10], -0.271; in [11], 0.921; in [15], 0.86; in experiment [17] it was -0.0416. For the same compound, the composite z-score is 0.35 in [18], 1.11 in experiment [19] and -0.115 in experiment [20]. Besides, the z-score in [8] was -0.788 (inactive); in experiment [12], -0.358 (inactive); in experiment [13], 0.131 (inactive); in experiment [14], -0.184 (inactive); in [16], 0.301 (inactive).
As to `NCCCCCCNC(=O)[C@H]1C[C@H]2C(=O)NCC(=O)N2[C@H]1c1cccc(OCCO)c1`, the composite z-score in experiment [1] is -0.196; in experiment [2] it was 0.615; in [3] it was -0.0647; in experiment [4], 0.477; in [5], 0.363; in [6] it was 0.933. Moreover, the composite z-score in [7] is 1.13; in experiment [9], 0.0417; in experiment [10], -0.0994; in [11] it was 1.58; in experiment [15] it was 1.59; in experiment [17], 0.0537. Also, the values for the composite z-score in experiment [18], in experiment [19] and in experiment [20] were 1.5, 1.15 and -0.034, respectively. In addition, the z-score was 1.03 (inactive) in experiment [8]; 0.23 (inactive) in experiment [12]; -1.12 (inactive) in [13]; -0.442 (inactive) in [14]; 1.1 (inactive) in experiment [16].
For `COc1cc(C(O)C2C=CC3C(=O)N(c4ccccc4)C(=O)C3N2Nc2ccc(C#N)cc2)cc(OC)c1OC` (stereo not given), the composite z-score in experiment [1] was found to be 0.606; in [2], 0.226; in [3], 0.179; in experiment [4], 1.14; in [5], 1.67; in [6] it was 2.18. For the same compound, the composite z-score turned out to be 1.41 in experiment [7]; 1.77 in experiment [9]; 0.295 in experiment [10]; 1.54 in experiment [11]; 3.84 in [15]; 0.368 in experiment [17]. Also, the composite z-score in [18] was -0.0742; in experiment [19], 1.03; in experiment [20], 0.273. Besides, the z-score in [8] is 0.209 (inactive); in [12], -0.531 (inactive); in [13] it was 0.849 (inactive); in experiment [14], 1.75 (inactive); in experiment [16], -1.27 (inactive).
`COC(=O)C(CC#Cc1ccc2c(c1)[C@]1(C(=O)N2)[C@H](c2ccc(OCCO)cc2)N2[C@H](c3ccccc3)[C@H](c3ccccc3)OC(=O)[C@H]2[C@@H]1C(=O)NC[C@H](O)c1ccccc1)C(=O)OC`: the composite z-score is 0.194 in experiment [1]; 0.855 in experiment [2]; -0.0011 in experiment [3]; 1.12 in [4]; 0.694 in [5]; 1.29 in experiment [6]. Besides, the composite z-score in [7] is 1.26; in experiment [9] it was -0.0592; in [10], 0.0274; in experiment [11], 1.54; in [15], 2.41; in experiment [17], -0.141. In addition, the composite z-score in [18] is 0.617; in experiment [19], 0.908; in experiment [20], -0.0856. The z-score was 1.03 (inactive) in experiment [8]; 2.37 (inactive) in experiment [12]; 0.31 (inactive) in experiment [13]; 7.43 (inactive) in experiment [14]; 1.89 (inactive) in [16].

These data come from PubChem BioAssay.
